Screens deposited in PubChem by several laboratories.
Shown are actives, neighbours in structure and some others; about 3.3% of the full set was active somewhere.
MITF act = increases MITF-driven TRPM1 promoter luciferase signal | SK-MEL-5 TRPM1-promoter luciferase, 24 h; % of positive control, neutral wells = 0 | activation, % at 12.5 µM | 300,000 tested, 0.75% active;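 active = mean activation of at least 80% with every replicate also reaching 80%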;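 note: 0% = neutral control wells and 100% = parthenolide positive control wells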
Wnt act = Wnt/beta-catenin pathway activation; Wnt/beta-catenin reporter cell assay, activator, plate reader; activation, % at 9.35 µM; 300,000 tested, 1.2% active; AID 743398; in the data active = activation above about 30%, passing the limit was not always enough;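 note: 0% = neutral control wells and 100% = positive control wells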
esBAF inh = blocks esBAF chromatin remodeling in mouse ES cells; Bmi1-luciferase knock-in reporter, 24 h; 100% = twice the neutral-well signal; reporter increase, % at 12.5 µM; 350,000 tested, 2% active; in the data active = activation above about 40%;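 note: 0% = median of the plate's neutral control wells and 100% = double that signal; a rise in the Bmi1 reporter signal indicates esBAF inhibition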
Statin myotox sup = suppressors of simvastatin-induced myotoxicity in C2C12 myotubes. ATP luminescence, 48 h; scaled: DMSO 0, geranylgeraniol control 100. rescue of ATP level, % at 7.49 µM. 330,000 tested, 0.78% active;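 active = mean ATP rescue above about 67%, or every replicate alone reaching that limit, limit read from the data, passing the limit was not always enough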;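 note: myotubes were challenged with 10 µM simvastatin during compound exposure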
GAA850 FXN act = activators of GAA850 frataxin (FXN) promoter. 360,000 tested, 0.56% active. HEK293 lucGAA850 FXN promoter luciferase reporter, 24 h; percent of 10 µM SAHA response. activation, % at 6 µM. AID 540364;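 active = activation above the average of all compounds screened plus 3 SD, cutoff fixed separately per campaign, cut at about 7.5% in these data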;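 note: 0% = DMSO wells and 100% = 10 µM SAHA wells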
Starred values were filed as active, the others as inactive.

How did CC1=NN(C(N)=S)C(=O)C1N=Nc1ccc(Cl)cc1Cl (configuration not stated) do in these assays?
Wnt act: 12; esBAF inh: 79*; Statin myotox sup: 9; GAA850 FXN act: 4

What do the screens show for `Cc1ccc(/C(N)=N/OC(=O)CSc2ccccc2)cc1`?
MITF act: -5; Wnt act: inconclusive; GAA850 FXN act: 4

What do the screens show for `O=C(NC1CCCC1)c1cccc(Cl)c1`?
MITF act: 4; Wnt act: -1; GAA850 FXN act: 0

Results for CCc1cc(C(=O)Cc2nc3ccccc3[nH]2)c(O)cc1O ?
MITF act: 21; Wnt act: 34*; esBAF inh: 47*; Statin myotox sup: -42; GAA850 FXN act: -1

Results for CSc1nc(Sc2ccc(Cl)cc2)c2ccccc2n1 ?
MITF act: -8; Wnt act: -1; esBAF inh: 2; Statin myotox sup: 146*; GAA850 FXN act: 2

What do the screens show for `CC(C)NC(=O)COc1ccccc1C#N`?
MITF act: -4; Wnt act: -1; GAA850 FXN act: 2

How did COc1cc(NC(=O)c2cccs2)c(C(=O)OCC(=O)NCc2ccco2)cc1OC do in these assays?
MITF act: -1; esBAF inh: -2; Statin myotox sup: 105*; GAA850 FXN act: -1

What do the screens show for `CCOC(=O)c1sc(NC(=O)Nc2cccc(Cl)c2)cc1C`?
MITF act: 60; Wnt act: 35*; GAA850 FXN act: 2

Results for COc1cccc2cc(NC(=O)C3CCCCC3)c(=O)oc12 ?
MITF act: 110*; esBAF inh: 23; Statin myotox sup: -16; GAA850 FXN act: 4

Results for COc1cccc(C(=O)N2C[C@@H]3[C@H](c4ccccc42)[C@@H](CO)N3Cc2ccccc2Cl)c1 ?
esBAF inh: 0; Statin myotox sup: 4

Results for CCc1ccc(Oc2cc(C)nc(N)n2)cc1 ?
MITF act: 53; esBAF inh: 61*; Statin myotox sup: -3; GAA850 FXN act: 6

How did CCOc1ccccc1CNC(=O)c1cn(C)c(=O)c2c1c1ccccc1n2C do in these assays?
MITF act: -5; Wnt act: 47*; esBAF inh: -7; Statin myotox sup: -26; GAA850 FXN act: -1

What do the screens show for `C[C@H](NC(=O)C[C@H]1C[C@@H]2c3cc(NC(=O)CN(C)C)ccc3O[C@@H]2[C@@H](CO)O1)c1ccccc1`?
esBAF inh: -2; Statin myotox sup: -1

What do the screens show for `C[C@@H]1CCCCO[C@@H](CN(C)Cc2ccncc2)[C@H](C)CN([C@@H](C)CO)C(=O)c2cc(NC(=O)C3CCCCC3)ccc2O1`?
esBAF inh: -5; Statin myotox sup: 2

How did Cc1noc(C)c1S(=O)(=O)N(C)C[C@@H]1Oc2c(NC(=O)c3nc4ccccc4s3)cccc2C(=O)N([C@@H](C)CO)C[C@@H]1C do in these assays?
esBAF inh: 2; Statin myotox sup: -8

How did COc1ccc(C(=O)Cc2cc3cccc(OC)c3oc2=O)cc1 do in these assays?
MITF act: 32; Wnt act: 3; esBAF inh: inconclusive; Statin myotox sup: 17; GAA850 FXN act: 5

What do the screens show for `CO[C@H](CN(C)Cc1cc(F)ccc1F)[C@@H](C)CN([C@@H](C)CO)S(=O)(=O)c1ccc(F)cc1`?
esBAF inh: 1; Statin myotox sup: -7

What do the screens show for `COC(=O)C[C@H]1CC[C@@H]2[C@@H](COc3ccc(NC(=O)Nc4ccc(C)cc4)cc3C(=O)N2C)O1`?
esBAF inh: 10; Statin myotox sup: 6

What do the screens show for `O=c1[nH]c2ccccc2nc1-c1ccccc1`?
MITF act: 12; Wnt act: 24; GAA850 FXN act: 5

Results for Nc1ccc(OCc2ccccc2)cc1 ?
MITF act: 18; Wnt act: -4; esBAF inh: 17; Statin myotox sup: 11; GAA850 FXN act: -1

Results for CCN(CC)C(NC(=O)Cc1ccccc1)C(Cl)(Cl)Cl (configuration not stated) ?
MITF act: 8; Wnt act: 40*; esBAF inh: -4; Statin myotox sup: 1; GAA850 FXN act: -1

Results for O=C(/C=C/c1ccc(O)cc1)c1ccc(O)cc1O ?
MITF act: 28; Wnt act: 25; esBAF inh: 70*; Statin myotox sup: 12; GAA850 FXN act: 1

How did Cc1ccc(CSc2n[nH]c(N)n2)cc1 do in these assays?
MITF act: 23; Wnt act: 1; esBAF inh: 23; Statin myotox sup: -4; GAA850 FXN act: 5

How did COCC(=O)Nc1ccc2c(c1)C(=O)N(C)C[C@@H](OC)[C@@H](C)CN(Cc1ccccc1F)[C@@H](C)CO2 do in these assays?
esBAF inh: -2; Statin myotox sup: 4

What do the screens show for `Cc1nn(-c2ccccc2)c2sc(C(=O)N3CCOCC3)cc12`?
MITF act: 25; esBAF inh: 44*; Statin myotox sup: -23; GAA850 FXN act: 1

What do the screens show for `O=C(Nc1ccc(F)cc1Cl)c1ccc2c(=O)n3c(nc2c1)CCC3`?
MITF act: 102*; Wnt act: 29; esBAF inh: inconclusive; Statin myotox sup: 0; GAA850 FXN act: 6

What do the screens show for `CCc1ccc(N2C(=O)Cc3c2nc(N)c(C#N)c3N)cc1`?
MITF act: 29; Wnt act: 15; esBAF inh: 53*; Statin myotox sup: -49; GAA850 FXN act: 4

How did O=C(/C=C/c1ccccc1)NCCC1=CCCCC1 do in these assays?
MITF act: 40; Wnt act: 28; esBAF inh: 71*; Statin myotox sup: 1; GAA850 FXN act: 4

How did CC1=NN(c2ccc([N+](=O)[O-])cc2)C(=O)/C1=C\N(C)C do in these assays?
MITF act: 10; Wnt act: 5; GAA850 FXN act: 3

What do the screens show for `Cc1nc2ccc(NC(=O)N(C)c3ccccc3)cc2s1`?
MITF act: 9; GAA850 FXN act: 0

How did O=C(NCc1ccccc1)c1ccc(Cl)c(S(=O)(=O)N2CCCC2)c1 do in these assays?
MITF act: -3; Wnt act: 0; esBAF inh: -6; Statin myotox sup: 17; GAA850 FXN act: 0

How did O=C(/C=C\Nc1ccc(Cl)cn1)c1ccc(Br)cc1 do in these assays?
MITF act: 103*; Wnt act: 36*; GAA850 FXN act: 3

What do the screens show for `O=C1NC(c2ccccc2Br)=N/C1=C\c1ccco1`?
MITF act: 46; Wnt act: 70*; GAA850 FXN act: 5

Results for COc1ccccc1-c1cc(C(=O)NCCc2ccccc2)no1 ?
Wnt act: 27; esBAF inh: 60*; Statin myotox sup: -47; GAA850 FXN act: -1
